Source: PubChem BioAssay (NCATS)
Inconclusive results are not listed. Activity calls are given as the source filed them. Unless noted, calls follow the shape of the full dose curve.

Experiments:
[1] = molecular target: Bile acid receptor (Homo sapiens) (UniProt Q96RI1); assay: qHTS assay for small molecule agonists of farnesoid X receptor signaling (AID 588527); conditions: HEK293T FXR-UAS-bla, beta-lactamase ratio, 16 h; activation: stronger effect = higher value;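 also: series mostly up to about 77 µM; 0% = vehicle basal and 100% = reference agonist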
Sequence of Bile acid receptor (Homo sapiens) (Q96RI1 whole entry, looked up): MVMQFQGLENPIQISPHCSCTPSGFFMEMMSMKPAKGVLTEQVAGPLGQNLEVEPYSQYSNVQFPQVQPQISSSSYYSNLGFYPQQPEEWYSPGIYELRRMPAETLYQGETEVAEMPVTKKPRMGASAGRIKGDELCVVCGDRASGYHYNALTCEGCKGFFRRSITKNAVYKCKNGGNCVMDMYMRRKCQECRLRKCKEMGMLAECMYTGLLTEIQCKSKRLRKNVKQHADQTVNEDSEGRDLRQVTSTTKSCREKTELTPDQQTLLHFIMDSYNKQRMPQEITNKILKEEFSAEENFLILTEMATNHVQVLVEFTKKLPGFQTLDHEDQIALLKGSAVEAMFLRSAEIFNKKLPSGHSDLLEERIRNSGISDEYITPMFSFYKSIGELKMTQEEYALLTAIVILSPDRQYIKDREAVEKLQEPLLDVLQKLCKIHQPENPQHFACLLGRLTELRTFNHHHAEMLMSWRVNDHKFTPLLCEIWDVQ
Method in brief: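 Agonist-mode beta-lactamase reporter in GeneBLAzer FXR-UAS-bla HEK293T cells, titration up to 92 uM, 16 h exposure at 37 C, CCF4 fluorescence. Response scaled to DMSO (0%) and 100 uM chenodeoxycholic acid (100%), then Hill-fitted for EC50 and efficacy.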

[2] = molecular target: Peroxisome proliferator-activated receptor delta (Homo sapiens) (UniProt Q03181); assay: qHTS assay for small molecule agonists of peroxisome proliferator-activated receptor delta signaling (AID 588534);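 also: 0% = DMSO basal wells and 100% = positive control agonist at 10 µM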
Sequence of Peroxisome proliferator-activated receptor delta (Homo sapiens) (Q03181 whole entry, looked up): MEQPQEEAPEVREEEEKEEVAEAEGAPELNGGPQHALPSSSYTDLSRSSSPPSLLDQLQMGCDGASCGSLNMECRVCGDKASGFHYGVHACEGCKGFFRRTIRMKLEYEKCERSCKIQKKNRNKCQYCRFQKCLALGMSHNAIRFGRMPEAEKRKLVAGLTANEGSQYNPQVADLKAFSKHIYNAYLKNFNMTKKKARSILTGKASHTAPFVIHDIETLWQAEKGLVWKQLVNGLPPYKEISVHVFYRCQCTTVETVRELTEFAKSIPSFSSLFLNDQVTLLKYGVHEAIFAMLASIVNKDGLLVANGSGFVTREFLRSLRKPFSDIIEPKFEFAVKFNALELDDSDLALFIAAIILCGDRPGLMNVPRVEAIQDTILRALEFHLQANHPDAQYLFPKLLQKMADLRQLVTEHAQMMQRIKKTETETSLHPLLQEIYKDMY
Method in brief: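 Agonist-mode qHTS; reporter cells, 5 hrs 37 C pre-incubation; compound titration, 18 hrs 37 C; CCF4 dye, 2 hrs RT; fluorescence read. EC50/efficacy via Hill fit.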

[3] = qHTS assay for small molecule antagonists of peroxisome proliferator-activated receptor delta signaling (AID 588535; active = well fitted inhibition curve with a large enough effect in the signal ratio, with a control signal flat, not every such curve was filed as active; the % refers to the signal ratio;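 as to max response: cells co-treated with a PPAR-delta agonist as stimulator during compound exposure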); conditions: HEK293T PPARd-UAS-bla, beta-lactamase FRET ratio, 18 h; 460 nm channel
Method in brief: (§1)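 Inhibition of PPAR-delta response element-driven beta-lactamase expression is measured in HEK293T cells exposed to a compound titration series for 18 hrs at 37 C. Half-maximal inhibition comes from Hill equation fitting.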

[4] = molecular target: Peroxisome proliferator-activated receptor delta (Homo sapiens) (UniProt Q03181); assay: as above
Method in brief: as §1

[5] = molecular target: Thyroid hormone receptor beta (Homo sapiens) (UniProt P10828); assay: qHTS assay for small molecule agonists of thyroid hormone receptor beta signaling (AID 588545)
Sequence of Thyroid hormone receptor beta (Homo sapiens) (P10828 whole entry, looked up): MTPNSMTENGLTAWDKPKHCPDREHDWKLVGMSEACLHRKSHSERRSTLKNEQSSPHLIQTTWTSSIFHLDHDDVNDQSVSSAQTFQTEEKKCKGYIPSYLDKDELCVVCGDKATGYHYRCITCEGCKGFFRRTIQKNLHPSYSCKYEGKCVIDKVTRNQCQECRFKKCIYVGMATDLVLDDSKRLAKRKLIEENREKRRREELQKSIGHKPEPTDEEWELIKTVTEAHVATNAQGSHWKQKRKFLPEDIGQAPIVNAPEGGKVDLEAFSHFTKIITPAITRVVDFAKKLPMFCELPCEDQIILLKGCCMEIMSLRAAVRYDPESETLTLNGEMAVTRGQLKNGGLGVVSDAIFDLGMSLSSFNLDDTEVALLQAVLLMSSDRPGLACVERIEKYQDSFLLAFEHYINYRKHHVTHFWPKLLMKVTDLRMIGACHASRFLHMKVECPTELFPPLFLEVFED
Method in brief: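 Agonist activity was read as beta-lactamase CCF4 fluorescence (405 ex, 460/530 em), scaled between DMSO (0%) and 10 nM T3 (100%), then Hill-fitted for EC50 and efficacy. HEK 293 TR-UAS-bla cells in 2% charcoal/dextran FBS medium were exposed 18 h at 37 C.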

[6] = qHTS assay for small molecule activators of the p53 signaling pathway (AID 651743; active = well fitted activation curve with a large enough effect in the signal ratio, not every such curve was filed as active; the % refers to the signal ratio; also: series mostly up to about 92 µM; % of control where 0% means no effect); conditions: HCT-116 p53RE-bla, beta-lactamase FRET ratio, 16 h; activation: stronger effect = higher value
Method in brief: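 Agonist-mode quantitative HTS in HCT-116 cells carrying a p53-response-element beta-lactamase reporter; 16 h compound treatment at 37 C, then FRET substrate loading for 2 h at room temperature and fluorescence read.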

[7] = qHTS assay for small molecule activators of the nuclear factor-kappa B (NF-kB) signaling pathway (AID 651749; active = well fitted activation curve with a large enough effect in the signal ratio; the % refers to the signal ratio; also: series mostly up to about 77 µM; % of control where 0% means no effect); conditions: NF-kB-bla ME-180 cells, beta-lactamase FRET ratio, 16 h; activation: stronger effect = higher value
Method in brief: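 Human ME-180 cervical cells with an NF-kB-bla construct; compounds added via 23 nL pin transfer, DMSO as vehicle; incubation 16 hr. Reporter activity measured by FRET disruption.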

[8] = qHTS assay for environmental chemicals that activate the Aryl hydrocarbon Receptor (AhR) signaling pathway (AID 651777; active = well fitted curve in the direction sought with a large enough effect; an effect the other way counts as inactive or inconclusive; also: % of control where 0% means no effect; nearly all actives have a fitted effect of over 15% in size); conditions: 1A2-DRE human hepatoma cells, luciferase, 24 h; activation: stronger effect = higher value
Method in brief: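 Reporter gene assay: hepatoma cells with DRE/CYP1A2-luciferase, 24 hr compound incubation at 37 C, 5% CO2, luminescence after One-Glo (30 min, RT).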

[9] = molecular target: Peroxisome proliferator-activated receptor alpha (Homo sapiens) (UniProt Q07869); assay: qHTS assay for small molecule agonists of the peroxisome proliferator-activated receptor alpha (PPARalpha) signaling pathway (AID 651778; active = well fitted curve in the direction sought with a large enough effect; an effect the other way counts as inactive or inconclusive; also: % of control where 0% means no effect); conditions: PathHunter PPARalpha complementation, chemiluminescence, 6 h; max response: stronger effect = higher value
Sequence of Peroxisome proliferator-activated receptor alpha (Homo sapiens) (Q07869 whole entry, looked up): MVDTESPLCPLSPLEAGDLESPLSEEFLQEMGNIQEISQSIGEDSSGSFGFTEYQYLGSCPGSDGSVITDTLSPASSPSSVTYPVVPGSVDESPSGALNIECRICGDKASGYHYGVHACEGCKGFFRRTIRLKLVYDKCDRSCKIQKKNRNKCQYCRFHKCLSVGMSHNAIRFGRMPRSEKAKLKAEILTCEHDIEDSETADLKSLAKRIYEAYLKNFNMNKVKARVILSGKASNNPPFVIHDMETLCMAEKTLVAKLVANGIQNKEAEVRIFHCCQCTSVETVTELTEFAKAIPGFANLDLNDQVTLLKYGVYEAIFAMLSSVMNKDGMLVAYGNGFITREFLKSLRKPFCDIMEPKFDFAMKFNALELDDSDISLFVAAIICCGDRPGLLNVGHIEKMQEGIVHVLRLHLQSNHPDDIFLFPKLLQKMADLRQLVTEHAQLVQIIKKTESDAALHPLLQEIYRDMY
Method in brief: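 Cells plated at 2,000/well and held overnight at 37 C, 5% CO2, then compound added by pin tool for 6 hr; after PathHunter detection reagent and 60 min at room temperature, chemiluminescence from enzyme complementation was read.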

[10] = qHTS assay for small molecule agonists of the antioxidant response element (ARE) signaling pathway measured by Nrf2-dependant transcriptional activity - cell viability counter screen (AID 720653; active = well fitted curve in the direction sought with a large enough effect in the repeat runs; an effect the other way counts as inactive or inconclusive; also: % is scaled to controls: 0 for no effect and ±100 for the full control effect); conditions: ARE-bla HepG2 viability, CellTiter-Glo ATP luminescence, 16 h; max response: stronger effect = lower value
Method in brief: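 ARE-bla HepG2 cells (2,000/well) rested 5 hrs at 37C/5% CO2, then exposed to compounds in DMSO for 16 hrs. Viability was read in the same wells as intracellular ATP by luminescence, 30 min at room temperature after reagent addition.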

[11] = qHTS assay for cell viability of HEK293 cells (AID 743288; active = well fitted curve in the direction sought with a large enough effect; an effect the other way counts as inactive or inconclusive; also: % is scaled to controls: 0 for no effect and ±100 for the full control effect; nearly all actives have a fitted effect of over 50% in size); conditions: ATP luminescence (CellTiter-Glo), 18 h; max response: stronger effect = lower value
Method in brief: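 Steps: plate 2,000 parental HEK293 cells per well; incubate ≥5 h, 37 C; add compounds in DMSO; incubate 18 h, 37 C; add CellTiter-Glo; wait 30 min at room temperature; read luminescence.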

[12] = qHTS assay for cell viability of the p53RE-bla HCT-116 cell line (AID 743292; active = well fitted curve in the direction sought with a large enough effect; an effect the other way counts as inactive or inconclusive; also: nearly all actives have a fitted effect of over 55% in size; also: potency is read from the fitted curve at half-maximal effect)
Method in brief: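 ATP-based luminescence, 16 h compound exposure at 37 C, p53RE-bla HCT-116 cells at 4,000/well.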

[13] = molecular target: Nuclear receptor subfamily 1 group I member 2 (Rattus norvegicus) (UniProt Q9R1A7); assay: qHTS assay for small molecule activators of the rat pregnane X receptor (rPXR) signaling pathway (AID 651751; call rule not given here; also: 0% is about no effect); conditions: rPXR reporter cells, luciferase (One-Glo), 24 h
Sequence of Nuclear receptor subfamily 1 group I member 2 (Rattus norvegicus) (Q9R1A7 whole entry, looked up): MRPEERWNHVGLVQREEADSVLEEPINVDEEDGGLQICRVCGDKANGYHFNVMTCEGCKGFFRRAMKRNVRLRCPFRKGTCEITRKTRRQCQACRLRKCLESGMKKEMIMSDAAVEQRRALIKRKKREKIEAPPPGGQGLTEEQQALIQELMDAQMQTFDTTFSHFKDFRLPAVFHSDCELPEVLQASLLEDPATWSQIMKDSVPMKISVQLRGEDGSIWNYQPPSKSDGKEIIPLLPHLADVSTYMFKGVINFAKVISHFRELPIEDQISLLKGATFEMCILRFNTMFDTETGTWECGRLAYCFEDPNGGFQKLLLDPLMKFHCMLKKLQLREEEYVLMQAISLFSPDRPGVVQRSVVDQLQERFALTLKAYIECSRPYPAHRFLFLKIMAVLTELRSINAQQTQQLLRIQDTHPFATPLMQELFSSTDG

[14] = molecular target: Vitamin D3 receptor (Homo sapiens) (UniProt P11473); assay: qHTS assay for small molecule antagonists of vitamin D receptor signaling (AID 588541);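 also: receptor activated by calcitriol during compound treatment; series mostly up to about 77 µM; % is scaled to controls: 0 for no effect and ±100 for the full control effect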
Sequence of Vitamin D3 receptor (Homo sapiens) (P11473 whole entry, looked up): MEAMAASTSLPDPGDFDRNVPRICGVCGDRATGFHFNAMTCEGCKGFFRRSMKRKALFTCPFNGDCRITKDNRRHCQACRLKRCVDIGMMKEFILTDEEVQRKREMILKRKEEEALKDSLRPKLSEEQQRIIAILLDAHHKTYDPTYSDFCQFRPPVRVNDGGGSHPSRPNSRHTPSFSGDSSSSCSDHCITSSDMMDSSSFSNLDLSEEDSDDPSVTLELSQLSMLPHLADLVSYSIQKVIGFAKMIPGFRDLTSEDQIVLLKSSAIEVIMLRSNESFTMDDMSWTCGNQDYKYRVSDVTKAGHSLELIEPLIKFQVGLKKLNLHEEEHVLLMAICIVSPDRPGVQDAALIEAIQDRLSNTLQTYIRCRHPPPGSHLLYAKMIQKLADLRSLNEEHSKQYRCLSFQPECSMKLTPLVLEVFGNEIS
Method in brief: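 VDR-UAS-bla HEK293T cells (2000/well, 2% charcoal-stripped FBS) were treated with titrated compounds plus 1-alpha,25-dihydroxyvitamin D3 (50 nM or 3 nM final) for 16 h at 37 C. CCF4 beta-lactamase fluorescence was read; Hill fits gave IC50.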

[15] = qHTS assay for small molecule agonists of retinoid X receptor alpha signaling (AID 588544); conditions: HEK293T RXRa-UAS-bla, beta-lactamase reporter, 18 h; 530 nm emission;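 as to activation: 0% = DMSO basal wells and 100% = reference agonist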
[16] = molecular target: Retinoic acid receptor RXR-alpha (Homo sapiens) (UniProt P19793); assay: as above
Sequence of Retinoic acid receptor RXR-alpha (Homo sapiens) (P19793 whole entry, looked up): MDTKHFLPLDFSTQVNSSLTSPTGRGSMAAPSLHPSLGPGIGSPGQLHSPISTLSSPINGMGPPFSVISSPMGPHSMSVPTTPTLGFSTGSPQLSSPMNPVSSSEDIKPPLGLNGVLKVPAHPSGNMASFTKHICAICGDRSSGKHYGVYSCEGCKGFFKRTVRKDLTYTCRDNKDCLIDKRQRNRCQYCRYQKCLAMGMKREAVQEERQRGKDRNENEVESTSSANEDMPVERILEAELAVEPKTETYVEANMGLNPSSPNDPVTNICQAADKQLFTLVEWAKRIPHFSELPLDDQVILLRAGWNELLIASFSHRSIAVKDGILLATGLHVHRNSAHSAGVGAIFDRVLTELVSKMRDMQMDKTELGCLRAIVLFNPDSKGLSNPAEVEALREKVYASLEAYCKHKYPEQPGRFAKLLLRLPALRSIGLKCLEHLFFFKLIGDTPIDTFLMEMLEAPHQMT

[17] = qHTS assay for small molecule antagonists of retinoid X receptor alpha signaling (AID 588546; active = well fitted inhibition curve with a large enough effect in the signal ratio, with a control signal flat, not every such curve was filed as active; the % refers to the signal ratio;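 also: cells stimulated with 9-cis-retinoic acid as agonist; % is scaled to controls: 0 for no effect and ±100 for the full control effect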); conditions: HEK293T RXRa-UAS-bla, beta-lactamase ratio, antagonist mode; measured here: W530 green channel, cytotoxicity proxy
Method in brief: (§2)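 Beta-lactamase reporter inhibition, read as CCF4 fluorescence ratio (ex 405, em 460/530 nm) after 2 h at RT. HEK293T UAS-bla cells, 2500/well, were stimulated with 9-cis-RA at 500 or 100 nM final alongside test compound for 18 h at 37 C.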

[18] = molecular target: Retinoic acid receptor RXR-alpha (Homo sapiens) (UniProt P19793); assay: as above; conditions: HEK293T RXRa-UAS-bla, beta-lactamase ratio, antagonist mode
Method in brief: as §2

[19] = qHTS assay for small molecule agonists of the antioxidant response element (ARE) signaling pathway measured by Nrf2-dependant transcriptional activity (AID 720636; active = well fitted curve in the direction sought with a large enough effect in the repeat runs; an effect the other way counts as inactive or inconclusive;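 also: HepG2 cells with an ARE-driven luciferase reporter; % of control where 0% means no effect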)
Method in brief: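 Nrf2-dependent transcription is measured in ARE-luc HepG2 cells: compound is applied for 16 hr at 37 C after a 6 hr attachment period, and luciferase activity is quantified by luminescence using ONE-Glo.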

[20] = molecular target: Vitamin D3 receptor (Homo sapiens) (UniProt P11473); assay: qHTS assay for small molecule agonists of vitamin D receptor signaling (AID 588543);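 also: 0% = DMSO basal and 100% = reference agonist control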
Method in brief: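 VDR-UAS-bla HEK293T cells, 2000/well, 2% charcoal-stripped FBS; compound titration 16 h at 37 C; CCF4 beta-lactamase ratio read. Normalized to 50 nM 1-alpha,25-dihydroxyvitamin D3 (100%) and DMSO; Hill fit gives EC50, efficacy.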

CC(C)N(C(=O)COc1nnc(C(F)(F)F)s1)c1ccc(F)cc1
inactive: activation [1] 0.828% | outcome [2] | Potency [4] | Potency [5] | activation [6] 0.0644% | activation [7] -1.4% | activation [8] -0.614% | max response [9] -0.147% | max response [10] -9% | max response [11] -8% | Potency [12] | max response [13] -3.84%
-37.1%: max response [3]

COC(=O)/C=C(\C)OP(=O)(OC)OC
-19.7%: max response [17]
inactive: activation [1] 7.79% | outcome [2] | Potency [4] | Potency [14] | Potency [16] | Potency [5] | max response [18] -10.3% | activation [6] -3.2% | activation [8] 0.265% | max response [9] -1.45% | Potency [19] | max response [10] 12.7% | max response [11] -3.83% | max response [13] -0.069%
-22.9%: max response [15]
-21.6%: max response [3]

CC(C)OC(=O)C(O)(c1ccc(Br)cc1)c1ccc(Br)cc1
active: Potency [12] 70.8 µM
inactive: activation [1] 5.65% | Potency [14] | outcome [20] | activation [8] 8.09% | Potency [19] | max response [10] -7.97%

CC1(C)CC/C(=C\c2ccc(Cl)cc2)C1(O)Cn1cncn1 (stereo not drawn)
5.05%: max response [17]
inactive: outcome [2] | Potency [14] | outcome [20] | Potency [16] | Potency [5] | max response [18] -37.6% | activation [6] -1.43% | activation [8] 7.02% | max response [9] 0.489% | Potency [19] | max response [10] -5.93% | max response [11] -11.5% | Potency [12] | max response [13] 12.5%
6%: max response [15]

CCOC(=O)C(Cl)Cc1cc(-n2nc(C)n(C(F)F)c2=O)c(F)cc1Cl (stereo not drawn)
64.4%: max response [3]
14.3%: max response [15]
inactive: activation [1] 1.1% | outcome [2] | Potency [4] | Potency [14] | outcome [20] | Potency [16] | Potency [5] | max response [18] -48.3% | activation [6] 1.44% | activation [7] -0.796% | activation [8] 1.53% | max response [9] 11% | Potency [19] | max response [10] -4.81% | max response [13] -2.22%
13.3%: max response [17]

CC1=C(C(=O)Nc2ccccc2)S(=O)(=O)CCO1
inactive: activation [1] -2.72% | Potency [5] | activation [7] -0.594% | activation [8] -2.25% | max response [9] -2.04% | max response [10] -1.32% | max response [11] -49.4% | Potency [12] | max response [13] -5.83%

CC1(C)C(C(=O)OC(C#N)c2cccc(Oc3ccccc3)c2)C1(C)C (stereo not drawn)
-18.6%: max response [17]
-5.14%: max response [15]
inactive: activation [1] 5.5% | outcome [2] | Potency [4] | Potency [14] | outcome [20] | Potency [16] | max response [18] -14.5% | activation [6] -5.39% | activation [7] 2.53% | activation [8] -0.509% | max response [9] -0.276% | Potency [19] | max response [10] -19.4% | max response [11] -11.3% | Potency [12]
27.8%: max response [3]

CCCCOC(=O)c1ccccc1C(=O)O
2.69%: max response [17]
-15.3%: max response [15]
inactive: activation [1] -1.61% | outcome [2] | Potency [4] | Potency [16] | Potency [5] | max response [18] 13.7% | activation [6] -2.82% | activation [7] 1.8% | activation [8] -4.01% | max response [9] 0.528% | Potency [19] | max response [10] 18.5% | max response [13] -8.39%
23.7%: max response [3]

N#CC(CCc1ccc(Cl)cc1)(Cn1cncn1)c1ccccc1 (stereo not drawn)
6.94%: max response [17]
inactive: outcome [20] | max response [18] -64.1% | activation [6] 0.949% | activation [7] 2.24% | activation [8] 3.22% | max response [9] -0.149% | Potency [19] | max response [10] -21.6% | max response [11] -24.7%

CCOP(=O)(OCC)OP(=O)(OCC)OCC
14.8%: max response [3]
-3.28%: max response [17]
-12.7%: max response [15]
inactive: activation [1] 2.91% | outcome [2] | Potency [4] | Potency [14] | outcome [20] | Potency [16] | Potency [5] | max response [18] -9.63% | activation [6] -6.2% | activation [7] -0.353% | activation [8] -0.108% | max response [9] -1.23% | Potency [19] | max response [10] 5.73% | max response [11] -8.91% | Potency [12] | max response [13] 8.32%

CC(C)[C@@H](Nc1ccc(C(F)(F)F)cc1Cl)C(=O)OC(C#N)c1cccc(Oc2ccccc2)c1 (stereo partly drawn)
inactive: outcome [20] | Potency [5] | activation [8] 0.736% | max response [9] -1.14% | Potency [19] | max response [10] -3.6% | max response [11] -27.3% | Potency [12]

CC1(C)CON(Cc2ccccc2Cl)C1=O
inactive: outcome [2] | Potency [4] | Potency [14] | Potency [16] | Potency [5] | max response [18] -4.63% | activation [6] -1.76% | activation [7] 0.414% | activation [8] 5.31% | max response [9] 0.0347% | max response [10] -9.67% | max response [11] -8.49% | Potency [12] | max response [13] 13.2%
5.44%: max response [15]
23.3%: max response [3]
-9.42%: max response [17]

CN/C(=N\[N+](=O)[O-])NCc1cnc(Cl)s1
inactive: Potency [14] | outcome [20] | Potency [16] | Potency [5] | max response [18] -1.36% | activation [8] 1.58% | max response [9] -0.992% | Potency [19] | max response [10] 0.65% | max response [11] -4.28% | Potency [12] | max response [13] 6.52%
-9.8%: max response [17]
-16.2%: max response [15]
